Screen size: about 5,500 compounds; about 2,000 (36%) were called active. Roughly 18% stayed inconclusive and do not appear here. Rule as the data show it: active = normalized growth mostly below about 0.91 (no sharp cut-off); inconclusive = no clear call, values can overlap the other calls; inactive = mostly above about 0.92. The list shows a part of the results.
Experiment: chemical genetic growth profiling, strain panel (AID 1159580);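 also: tested at 20 µM; growth read once vehicle control cultures reached saturation at 30 °C; 1 = growth at the plate median or of vehicle wells; lower values mean less growth of the strain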
Conditions: S. cerevisiae deletion strains, growth OD

Measured: normalized growth

CC12CCC(O)CC1CCC1C2[C@H](O)CC2(C)C(C3=CC(=O)OC3)CCC12O (stereo partly drawn)
inactive: locus YBR021W, strain FUR4, stronger effect = lower value 1.02 | locus YBR229C, strain ROT2, stronger effect = lower value 1.03 | locus YCL029C, strain bik1, stronger effect = lower value 1.01 | locus YDL035C, strain GPR1, stronger effect = lower value 1.07 | locus YDL074C, strain BRE1, stronger effect = lower value 1.08 | locus YDL101C, strain DUN1, stronger effect = lower value 1.02 | locus YDL185W, strain tfp1, stronger effect = lower value 0.995 | locus YDL192W, strain arf1, stronger effect = lower value 1.01 | locus YDR101C, strain arx1, stronger effect = lower value 1.02 | locus YDR162C, strain NBP2, stronger effect = lower value 1.03 | locus YDR318W, strain mcm21, stronger effect = lower value 0.998 | locus YDR388W, stronger effect = lower value 0.983 | locus YDR502C, strain sam2, stronger effect = lower value 1 | locus YER110C, stronger effect = lower value 0.988 | locus YER155C, strain BEM2, stronger effect = lower value 1.01 | locus YER167W, strain BCK2, stronger effect = lower value 1.04 | locus YGL078C, strain dbp3, stronger effect = lower value 1 | locus YGL086W, strain mad1, stronger effect = lower value 0.992 | locus YGL248W, strain PDE1, stronger effect = lower value 1.02 | locus YGR135W, strain pre9, stronger effect = lower value 0.976 | locus YGR252W, strain gcn5, stronger effect = lower value 0.954 | locus YHR079C, strain IRE1 (second series), stronger effect = lower value 0.992 | locus YHR094C, strain hxt1, stronger effect = lower value 0.984 | locus YHR129C, strain ARP1, stronger effect = lower value 1.02 | locus YHR200W, strain rpn10, stronger effect = lower value 0.999 | locus YIL066C, strain RNR3, stronger effect = lower value 1.04 | locus YIL073C, strain SPO22, stronger effect = lower value 1.06 | locus YIL125W, strain kgd1, stronger effect = lower value 0.996 | locus YIR030C, strain dcg1, stronger effect = lower value 0.986 | locus YJL095W, strain BCK1, stronger effect = lower value 1.03 | locus YJL134W, strain LCB3, stronger effect = lower value 1.01 | locus YJL168C, strain set2, stronger effect = lower value 0.992 | locus YJL187C, strain SWE1 (second series), stronger effect = lower value 1.01 | locus YJR043C, strain POL32, stronger effect = lower value 1.06 | locus YJR075W, strain HOC1, stronger effect = lower value 1.03 | locus YKL009W, strain mrt4, stronger effect = lower value 1.06 | locus YKL068W, stronger effect = lower value 1 | locus YKL085W, strain MDH1 (second series), stronger effect = lower value 1 | locus YKL085W, strain MDH1, stronger effect = lower value 1 | locus YKL190W, strain CNB1, stronger effect = lower value 1.02 | locus YKR001C, strain vps1, stronger effect = lower value 1.01 | locus YLR039C, strain RIC1, stronger effect = lower value 1.1 | locus YLR058C, strain SHM2, stronger effect = lower value 1.03 | locus YLR102C, strain apc9, stronger effect = lower value 0.994 | locus YLR262C, strain YPT6, stronger effect = lower value 1.16 | locus YLR268W, strain sec22, stronger effect = lower value 1.01 | locus YLR371W, strain rom2, stronger effect = lower value 0.991 | locus YLR418C, strain cdc73, stronger effect = lower value 0.957 | locus YML016C, strain PPZ1, stronger effect = lower value 1.02 | locus YML032C, strain rad52, stronger effect = lower value 1 | locus YML124C, strain tub3, stronger effect = lower value 1 | locus YMR078C, strain ctf18, stronger effect = lower value 1 | locus YMR223W, strain ubp8, stronger effect = lower value 0.983 | locus YMR263W, strain SAP30, stronger effect = lower value 1.02 | locus YMR307W, strain GAS1, stronger effect = lower value 1.08 | locus YNL067W, strain RPL9B, stronger effect = lower value 1.01 | locus YNL153C, strain GIM3, stronger effect = lower value 1.03 | locus YNL233W, strain BNI4, stronger effect = lower value 1.03 | locus YNL250W, strain rad50, stronger effect = lower value 0.986 | locus YNL271C, strain bni1, stronger effect = lower value 0.995 | locus YNL298W, strain CLA4, stronger effect = lower value 1.02 | locus YNL307C, strain MCK1, stronger effect = lower value 0.987 | locus YNR052C, strain pop2, stronger effect = lower value 0.991 | locus YOL012C, strain htz1 0.714 | locus YOL147C, strain pex11, stronger effect = lower value 0.991 | locus YOR061W, strain CKA2, stronger effect = lower value 1.06 | locus YOR069W, strain VPS5, stronger effect = lower value 1.01 | locus YOR136W, strain idh2, stronger effect = lower value 1.01 | locus YOR144C, strain elg1, stronger effect = lower value 0.998 | locus YOR184W, strain ser1, stronger effect = lower value 1.05 | locus YOR316C, strain cot1, stronger effect = lower value 0.995 | locus YPL055C, strain LGE1, stronger effect = lower value 1.07 | locus YPL241C, strain CIN2, stronger effect = lower value 1.01 | locus YPR119W, strain clb2, stronger effect = lower value 0.994 | locus YPR141C, strain kar3, stronger effect = lower value 0.982 | locus YPR163C, strain tif3, stronger effect = lower value 0.998 | locus YPR167C, strain met16, stronger effect = lower value 0.993 | strain wtn01, stronger effect = lower value 1.01
